Inconclusive results are not listed. Entries that show only a call come without a potency. A number with no mark means an inactive call. The source made the active and inactive calls. Calls come from the whole dose curve; as a rule, active = well fitted inhibition curve with a large enough effect; inconclusive = small, poorly fitted or top-dose-only effect; inactive = no such curve, though single readings can be large or run the other way.
Columns and labels:
[1] = tested on: Zika virus NS2B-NS3 protease (unlinked complex); test: Primary screen GU Rhodamine qHTS for Zika virus inhibitors: Unlinked NS2B-NS3 protease assay (AID 1347159); conditions: Recombinant ZIKV NS2B-NS3 protease, Rhodamine110 substrate fluorescence; series mostly up to 107 µM; note: nearly all actives have a fitted effect of over 60% in size
Summary of the method: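 A qHTS format was used, with compound concentrations ranging up to 114 microM. Each compound was preincubated with 25 nM NS2B-NS3 protease, and the substrate was then added at 1.5 microM. Curves were fitted with a 4-parameter Hill model.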

[2] = tested on: Zika virus NS2B-NS3 protease (linked construct); test: Primary screen NINDS Rhodamine qHTS for Zika virus inhibitors (AID 1347160); conditions: purified NS2B-NS3 protease, Rhodamine110 substrate fluorescence; series mostly up to 57.1 µM; note: nearly all actives have a fitted effect of over 55% in size
Summary of the method: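 Kinetic fluorescence (Ex 480 nm, Em 540 nm) over 15 min with 1.5 microM Rhodamine110 peptide and 25 nM linked protease.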
Potency is the fitted concentration of half-maximal effect.

Row | SMILES | Potency [1] | Potency [2] | activity change, negative = inhibition [1] | activity change, negative = inhibition [2]
1 | C=C1C(=O)O[C@H]2C3=C(C)CCC[C@]3(C)C(=O)C[C@@H]12 | inactive | inactive |  | 
2 | CCC(C)C(=O)OC12C(OC(C)=O)C(C)C3(O)C(C=C(CO)CC4(O)C(=O)C(C)=CC43)C1C2(C)C (stereo unspecified) | inactive | inactive |  | 
3 | C=C1C(=O)OC2C(OC(=O)C=C(C)C)C(C)=C3C(=O)C=C(C)C3C(O)C12 (stereo unspecified) | inactive | inactive |  | 
4 | CN(C)CCN(Cc1ccc(-c2ccc(CNCCc3ccccc3)cc2)cc1)C(=O)CCC1CCCC1 | inactive | inactive |  | 
5 | CN1CC[C@@H](c2c(O)cc(O)c3c(=O)cc(-c4ccc(C(F)(F)F)cc4Cl)oc23)[C@@H]1CO | inactive | inactive |  | 
6 | CCOc1ccc(Cc2nc(-c3c(C)nc4ccccn34)cs2)cc1 | inactive | inactive |  | 
7 | C=CC(C)(O)CC/C=C(\C)C(=O)OC1C(O)C(CO)OC(OC(=O)C23CCC(C)(C)CC2C2=CCC4C5(C)CCC(OC6OC(COC7OCC(OC(C)=O)C(O)C7OC7OC(COC(C)=O)C(O)C(O)C7OC(C)=O)C(O)C(O)C6OC6OCC(O)C(O)C6O)C(C)(C)C5CCC4(C)C2(C)C(O)C3O)C1OC1OCC(OC2OCC(O)C(OC3OCC(O)C(O)C3O)C2O)C(O)C1O (stereo unspecified) |  |  | 23.6% [at 19.1 µM] | -13.7% [at 10.7 µM]
8 | C=C1C(=O)O[C@@H]2C[C@]3(C)[C@@H](CCC(C)O)[C@@H]3C[C@H]12 (stereo partly specified) | inactive | inactive |  | 
9 | CCn1nc(C2CCN(C(=O)CCO)CC2)nc1-c1cnc(N)c(-c2nnc(C(C)(C)C)o2)n1 | inactive | inactive |  | 
10 | COC1CCN(C(=O)c2cc(Cc3n[nH]c(=O)c4ccccc34)ccc2F)CC1 | inactive | inactive |  | 
11 | CC(C)OC(=O)N1CCC(Oc2ncnc3c2cnn3-c2ccc(S(C)(=O)=O)cc2F)CC1 | inactive | inactive |  | 
12 | C=C(C)C1=C[C@@]2(C)C(=CC1=O)CC[C@@H](O)[C@@H]2C | inactive | inactive |  | 
13 | N#Cc1ccc(O[C@@H]2c3ccccc3C[C@H]2N2CCC[C@@H](N)C2)c(Cl)c1 | inactive | inactive |  | 
14 | COc1cc(-c2nc(N[C@H](CO)Cc3ccccc3)ccc2C(=O)NCCOc2ccccc2)cc(OC)c1OC | inactive | inactive |  | 
15 | O=c1[nH]c2ccc(C#CCN3CCC(Cc4ccccc4)CC3)cc2[nH]1 | inactive | inactive |  | 
16 | CC(C)(F)CC(NC(c1ccc(-c2ccc(S(C)(=O)=O)cc2)cc1)C(F)(F)F)C(=O)NC1(C#N)CC1 (stereo unspecified) | inactive | inactive |  | 
17 | COc1cc2nc(C3CC3)nc(N3CCN(c4ccccc4OC)CC3)c2cc1OC | inactive | inactive |  | 
18 | C/C1=C\CCC2=CC(OC2=O)C(C)(C)/C=C/C1=O (stereo unspecified) | inactive | inactive |  | 
19 | CCc1c[nH]c2ncnc(N3CC[C@](N)(CNC(=O)c4ccc(F)cc4F)C3)c12 | inactive | inactive |  | 
20 | CCN(c1cc(-c2ccc(CN3CCOCC3)cc2)cc(C(=O)NCc2c(C)cc(C)[nH]c2=O)c1C)C1CCOCC1 | inactive | inactive |  | 
21 | COc1cc(N2CCC(N3CCN(C)CC3)CC2)ccc1Nc1ncc(Cl)c(Nc2ccccc2P(C)(C)=O)n1 | inactive | inactive |  | 
22 | CC(C)S(=O)(=O)NC[C@@H]1CC(c2ccc(N3CCCC3)c(F)c2)=NO1 | inactive | inactive |  | 
23 | Nc1ncnc2c1c(-c1ccc(Cl)cc1)nn2-c1cccc(-c2cnnn2Cc2cccc(-c3ccccc3)c2)c1 | inactive | inactive |  | 
24 | COc1ccc2c(NC(=O)Nc3cccc(C(F)(F)F)n3)ccnc2c1 | inactive | inactive |  | 
25 | Cn1ncnc1[C@H]1c2n[nH]c(=O)c3cc(F)cc(c23)N[C@@H]1c1ccc(F)cc1 | inactive | inactive |  | 

Row | SMILES | Potency [1] | Potency [2] | activity change, negative = inhibition [1] | activity change, negative = inhibition [2]
26 | COC(=O)c1sccc1S(=O)(=O)Nc1ccc(Nc2ccccc2)cc1OC | inactive | inactive |  | 
27 | Fc1ccc(-c2cncc(CN3CCN(c4cccc5c4OCCO5)CC3)c2)cc1 | inactive | inactive |  | 
28 | Cc1ccc(C2(C(=O)N3CCC(n4nc(-c5ccccc5)oc4=O)CC3)CC2)cc1 | inactive | inactive |  | 
29 | CC1OC2OC(=O)C3(C)CC4C5(CO5)C5=CC(=O)OC(C)(C)C5=CC(=O)C4(C)C(C1=O)C23 (stereo unspecified) | 15.8 µM (active) | 12.6 µM (active) |  | 
30 | CC(C)CCNC(=O)[C@H](CC(C)C)NC(=O)[C@H]1O[C@@H]1C(=O)O | inactive | inactive |  | 
31 | C=C(C)C(=O)O[C@H]1C[C@@](C)(O)C2(O)CCC(C)(/C=C3/OC(=O)C(COC)=C31)O2 (stereo partly specified) | inactive | inactive |  | 
32 | Cc1ccc(CNc2ncnc3ccc(-c4ccc(CO)o4)cc23)o1 | inactive | inactive |  | 
33 | C=C(C)C1CC(O)C(C)C12CC(O)C1(C)OC1C2O (stereo unspecified) | inactive | inactive |  | 
34 | CCCCCCCCC(=O)N[C@H](CN1CCCC1)[C@H](O)c1ccc2c(c1)OCCO2 | inactive | inactive |  | 
35 | CC1=CC2/C=C(\C)CCC(O)C(=O)C(O)CC(=O)C23C(=O)NC(CC(C)C)C3C1C (stereo unspecified) | inactive | inactive |  | 
36 | NS(=O)(=O)c1ccc(N2CCN(CC[C@@H]3OCCc4ccccc43)CC2)cc1 | inactive | inactive |  | 
37 | C[C@@H]1O[C@@H](O[C@H]2[C@@H]3C=CO[C@@H](O[C@@H]4O[C@H](CO)[C@@H](O)[C@H](O)[C@H]4O)[C@@H]3[C@@]3(CO)O[C@@H]23)[C@H](O)[C@H](OC(=O)/C=C/c2ccccc2)[C@H]1O | inactive | inactive |  | 
38 | CC(=O)c1c(C)cc2cccc(O)c2c1O[C@@H]1O[C@H](CO)[C@@H](O)[C@H](O)[C@H]1O | inactive | inactive |  | 
39 | Fc1ccc(CN2CCC(Nc3ccc(C(F)(F)F)nn3)CC2)cc1F | inactive | inactive |  | 
40 | CNC1CN(c2ccc3c(=O)c(C(=O)O)cn(-c4nccs4)c3n2)CC1OC (stereo unspecified) |  |  | 18.7% [at 19.1 µM] | 19.1% [at 10.7 µM]
41 | C=C1C(=O)O[C@@H]2[C@H]1CCC(C)=C(CCC(=O)O)[C@@]2(C)O | inactive | inactive |  | 
42 | Nc1nccc(-c2c(-c3ccc(F)cc3)ncn2C2CCCCC2)n1 | inactive | inactive |  | 
43 | COC1=CC(=O)C=C(C)C12Oc1c(Cl)c(OC)cc(OC)c1C2=O (stereo unspecified) | inactive | inactive |  | 
44 | C=C[C@H](/C=C\c1ccc(O)cc1)c1ccc(O)cc1 | inactive | inactive |  | 
45 | N#Cc1ccc(COc2ccc(-c3cccc4nc(NC(=O)C5CC5)nn34)cc2)cn1 | inactive | inactive |  | 
46 | C=C(C(=O)O[C@H]1C/C(C)=C/CC/C(CO)=C/[C@H]2OC(=O)C(=C)[C@H]12)C(O)CO (stereo partly specified) | inactive | inactive |  | 
47 | C=CC(=O)Nc1ccc(CN2C(=O)N(c3cc(OC)cc(OC)c3)Cc3cnc(Nc4ccc(N5CCN(C)CC5)cc4)nc32)cc1 | inactive | inactive |  | 
48 | C[C@@H](NC(=O)C(=O)c1c[nH]c2ccc([N+](=O)[O-])cc12)c1ccccc1 | inactive | inactive |  | 
49 | COc1ccc([C@H]2Cc3cccc(O)c3C(=O)O2)cc1OC | inactive | inactive |  | 
50 | O=C(Nc1ccc(N(Cc2ccsc2)C(=O)Cn2nnc3ccccc32)cc1)C1CC1 | inactive | inactive |  | 

Row | SMILES | Potency [1] | Potency [2] | activity change, negative = inhibition [1] | activity change, negative = inhibition [2]
51 | COC1CC(=O)C23C(=O)NC(CC(C)C)C2C(C)C(C)=CC3/C=C(\C)CCCC1O (stereo unspecified) | inactive | inactive |  | 
52 | COc1ccc(N2CCN(C(=O)c3cc4c(s3)-c3ccccc3S(=O)(=O)C4)CC2)cc1 | inactive | inactive |  | 
53 | Cc1ccc(-c2ncc[nH]2)cc1NC(=O)c1ccc(OCc2ccccn2)cc1 | inactive | inactive |  | 
54 | C=CC(=O)N1CCN(C(=O)CNc2cc(-c3ccccc3Cl)c(Cl)cc2OC)CC1 | inactive | inactive |  | 
55 | COc1cc2ncnc(Oc3ccc(CC(=O)Nc4cnn(C(C)C)c4)cc3)c2cc1OC | inactive | inactive |  | 
56 | COc1cc(Br)c(S(=O)(=O)Nc2ccc(Cl)c(O[C@@H]3CCN(C)C3)c2)cc1OC | inactive | inactive |  | 
57 | CC(C)=CCC/C(C)=C/COCC1OC(n2ccc(=O)[nH]c2=O)C(O)C1O (stereo unspecified) | inactive | inactive |  | 
58 | C=C1[C@H]2CC[C@H](C(=O)O)[C@@]23CC[C@H](C3)C1(C)C | inactive | inactive |  | 
59 | COc1cc2c(cc1-c1c(C)noc1C)ncc1[nH]c(=O)n(C(C)c3ccccn3)c12 (stereo unspecified) | inactive | inactive |  | 
60 | COC1=CC(=O)C[C@@H](C)[C@@]12Oc1c(Cl)c(OC)cc(OC)c1C2=O | inactive | inactive |  | 
61 | CCCCCCOC(=O)/N=C(\N)c1ccc(NCc2nc3cc(C(=O)N(CCC(=O)OCC)c4ccccn4)ccc3n2C)cc1 | inactive | inactive |  | 
62 | C=C1C(=O)OC2/C=C(\CO)CC/C=C(\C=O)C(OC)C(OC(=O)C(C)CC)C12 (stereo unspecified) | inactive | inactive |  | 
63 | CN1CCC(c2cn(C)c3ccc(OS(=O)(=O)c4c(F)cccc4F)cc23)CC1 | inactive | inactive |  | 
64 | C/C=C(\C)C(=O)O[C@H]1C=CC(=O)O[C@H]1/C=C/[C@@H](O)[C@H](C)O | inactive | inactive |  | 
65 | Cc1cc(C(=O)Cn2cc(C#N)ccc2=O)c(C)n1Cc1ccccc1 | inactive | inactive |  | 
66 | O=C(NC[C@H](O)CN1CCc2ccccc2C1)c1ccnc(NC2CCC2)c1 | inactive | inactive |  | 
67 | COc1ccc(Oc2c(Cl)cnn(-c3cc(C)cc(C)c3)c2=O)cc1 | inactive | inactive |  | 
68 | O=c1cc(NCCCN[C@@H]2CCOc3c(Br)cc(Br)cc32)[nH]c2ccsc12 | inactive | inactive |  | 
69 | CC(C)c1c(O)ccc2c1CC[C@H]1C(C)(C)CCC[C@]21C | 14.1 µM (active) | 22.4 µM (active) |  | 
70 | CC(C)C[C@@H]1NC(=O)[C@@H](Cc2ccccc2)NC(=O)C(CCCCCC(=O)C2CO2)NC(=O)[C@@H]2CCCCN2C1=O (stereo partly specified) | inactive | inactive |  | 
71 | CCC(=O)N1CCOc2c(cc(-c3ccc(OC)c(OC)c3)cc2OC[C@H]2CCCN(C)C2)C1 | inactive | inactive |  | 
72 | CN1CCN(c2ccc(Nc3cc(-c4cccc(-n5ccc6cc(C7CC7)cc(F)c6c5=O)c4CO)cn(C)c3=O)nc2)CC1 | inactive | inactive |  | 
73 | CCn1c(N)c(C(=O)NC)c(=O)c2ccc(C#CC(C)(O)COC)nc21 (stereo unspecified) | inactive | inactive |  | 
